# Screening results from PubChem.
# Sampled rows, rich in hits. Any-hit rate of the full collection: about 0.39%.
# Tb PFK inh-1: qHTS Assay to Find Inhibitors of T. brucei phosphofructokinase; actives 0.17% (n = 330,000); T. brucei PFK, ADP-Glo luminescence; Potency, µM (titrated, usually from 57.5 µM), inactives show at the highest dose activity, negative = inhibition, usual class: inhibitors; AID 485367, 2010;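 note: 0% = uninhibited 1x PFK enzyme wells and -100% = no-enzyme wells; nearly all actives have a fitted effect of over 60% in size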
# Target sequence (O15648 whole entry, looked up): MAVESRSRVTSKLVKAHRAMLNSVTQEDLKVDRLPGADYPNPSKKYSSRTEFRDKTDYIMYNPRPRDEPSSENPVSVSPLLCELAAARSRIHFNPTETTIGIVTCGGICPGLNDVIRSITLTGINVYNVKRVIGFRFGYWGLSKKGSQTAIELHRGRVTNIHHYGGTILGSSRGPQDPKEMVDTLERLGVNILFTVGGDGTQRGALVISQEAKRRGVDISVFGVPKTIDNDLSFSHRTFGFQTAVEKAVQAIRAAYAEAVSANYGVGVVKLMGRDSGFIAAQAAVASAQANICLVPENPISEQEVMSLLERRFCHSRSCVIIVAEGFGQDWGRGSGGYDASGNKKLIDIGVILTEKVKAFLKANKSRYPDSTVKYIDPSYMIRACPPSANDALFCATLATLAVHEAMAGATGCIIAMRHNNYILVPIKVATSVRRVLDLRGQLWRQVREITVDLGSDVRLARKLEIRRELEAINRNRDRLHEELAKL
#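 Luminescent ADP detection (ADP-Glo, two-step: ATP depletion then ADP-to-ATP conversion for luciferase) reported PFK activity after 45 min room-temperature reaction of 1.25 nM enzyme with 0.5 mM F6P and 0.1 mM ATP at pH 8.0.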
# GLS inhibitor: qHTS for Inhibitors of Glutaminase (GLS) | Glutaminase kidney isoform, mitochondrial (Homo sapiens), O94925 | GLS enzymatic activity, qHTS titration | Potency, µM (top dose mostly 45.5 µM), without a hit: at the top dose activity change, negative = inhibition, actives largely listed as inhibitors | actives 0.21% (n = 410,000); note: % is set by controls: 0 for no effect and ±100 for the full control effect
#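 hKGA in 45 mM KH2PO4 pH 8.2, 0.02% Tween-20 with pin-transferred compounds; 1 mM L-glutamine (stock) plus glutamate oxidase/HRP/Amplex Red coupling added. Fluorescence read initially and after 30 min at RT.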
# p53 reactivator: qHTS assay for re-activators of p53 using a Luc reporter | H1299 p53-A138V BP100-luciferase reporter, luminescence, 24 h | Potency, µM (titrated, usually from 92.2 µM), for inactives: at the highest dose activity change, positive = activation, most hits filed as activators | actives 0.063% (n = 320,000); note: % of control where 0% means no effect; nearly all actives have a fitted effect of over 45% in size
#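 H1299 (p53-null), stable ts p53-A138V + BP100-Luc; 1000 cells/well, Opti-MEM/10% FBS; cpd 4 pt, 1:5; 24 h, 37 deg C, 5% CO2; detection reagent 10 min RT; luminescence.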
# USP2a inh: qHTS Assay for Inhibitors of Ubiquitin-specific Protease USP2a Using CHOP2 as the Reporter. Ubiquitin carboxyl-terminal hydrolase 2 (Homo sapiens), O75604. Potency, µM (top dose mostly 38.3 µM), without a hit: at the top dose activity change, negative = inhibition, actives largely listed as inhibitors. actives 0.01% (n = 330,000). USP2 core, Ub-CHOP2 coupled fluorogenic reporter, 485/531;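 note: plate controls were DMSO wells for no effect and full inhibition by NEM control for full effect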
#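 Cell-free coupled assay: 10nM USP2 core preincubated 30min RT with compound in Tris-HCl pH 8.0/CaCl2/CHAPS buffer, then 25nM Ub-CHOP2 and 25nM reporter substrate; fluorescence (Ex 485/Em 531) read after 60min RT, normalized to NEM inhibition, concentration-response curves fitted.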
# Tb PFK KinaseGlo: Tb PFK orthogonal confirmatory assay using ATP depletion (Kinase-Glo Plus) as an alternative measure of Tb PFK activity: Hit Validation; shares compounds with Tb PFK inh-1; Tb PFK enzyme, ATP depletion, Kinase-Glo Plus luminescence; Potency, µM (titrated, usually from 57.5 µM), inactives show at the highest dose inhibition; actives 47% (n = 1,100); AID 504636, 2011; calls by dose curve; note: nearly all actives have a fitted effect of over 60% in size
# Tb PFK inh-2: Inhibitors of T. brucei phosphofructokinase: Hit Validation; shares compounds with Tb PFK inh-1; purified T. brucei PFK, ADP-Glo luminescence, 45 min; AID 504637, 2011; actives 41% (n = 1,100); Potency, µM (highest dose often 57.5 µM), inactives show top-dose activity change, negative = inhibition, usual class: inhibitors;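 note: plate controls were full PFK enzyme control for no effect and no enzyme control for full effect; nearly all actives have a fitted effect of over 60% in size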
# Numbers without * were called inactive; ? = inconclusive; · = no result shown; [ ] = another dose, or the depositor's remark. Unless noted, calls come from the whole dose curve; as a rule, active = well fitted curve in the direction sought with a large enough effect; inconclusive = small, poorly fitted or top-dose-only effect, or another doubt; inactive = no such curve, though single readings can be large; an effect the other way counts as inactive or inconclusive. Potency is the fitted concentration of half-maximal effect.
SMILES,Tb PFK inh-1,GLS inhibitor,p53 reactivator,USP2a inh,Tb PFK KinaseGlo,Tb PFK inh-2
ClC[C@H]1CO1 (tested in a mixture with another compound),·,-5.1%,·,·,·,·
O=C(Nc1ccc(F)cc1)N1Cc2ccccc2-n2nncc2C1,·,4.6%,·,·,·,·
O=C(O)COc1ccccc1C=NNc1ccc([N+](=O)[O-])cc1S(=O)(=O)Nc1ccc(Cl)cc1,19µM*,?,-1.2%,-9.5%,30.1µM*,?
CCCNS(=O)(=O)c1ccc(OCC(=O)N2CCN(Cc3ccccc3)CC2)cc1,-1.2%,0.6%,1.2%,-1.4%,·,·
CCCCN1C(=O)/C(=C/c2ccc(N(C)C)cc2)C(=O)N(Cc2ccco2)C1=O,-2.9%,1.8%,-5.2%,5.8%,·,·
CC(Cc1ccc2c(c1)OCO2)NO (stereo not given),·,28.9%[99.4 µM],·,·,·,·
N#Cc1c(F)cccc1NCc1cccs1,?,8.0%,-0.3%,0.2%,?,?
O=C(Cn1ccc2ccccc2c1=O)NCCC(=O)N1CCN(c2cccc(Cl)c2)CC1,23.9µM*,23.5%,3.5%,-1.1%,?,?
C=C(C)C(=O)Nc1cccc(C2=NOC3(C2)C[C@@H](C(N)=O)N(C(=O)CC(c2ccccc2)c2ccccc2)C3)c1 (stereo not given in full),30.1µM*,11.2µM*,-2.5%,-4.6%,1.51µM*,?
COC(=O)c1sc(NC(=O)c2cc(-c3ccccc3)nc3ccccc23)c(C#N)c1C,6.75µM*,2.3%,2.6%,-3.8%,8.49µM*,15.1µM*
Cc1ccc(NCc2ccc(O)c3ncccc23)cc1,?,29.7%,2.3%,-0.5%,18.1%,-10.7%
Cc1nc(SCc2ccc(Cl)c(Cl)c2)n[nH]1,21.3µM*,5.1%,5.6%,0.3%,12µM*,?
O=[N+]([O-])c1ccc(Cl)c(Cl)c1Cl,4.1%,11.9%,-0.3%,1.1%,·,·
NC(=O)CN1CC(O)CC1=O (stereo not given),·,3.8%,·,·,·,·
CCCCCCCCCC(CC)c1ccc(S(=O)(=O)O)cc1 (stereo not given),·,20.4%,·,·,·,·
CNc1cc(CSC)nc(SCc2ccc(Cl)c(Cl)c2)n1,21.3µM*,8.3%,0.0%,1.8%,5.36µM*,8.49µM*
Cc1ccc(Cl)c(O)c1,·,9.1%,·,·,·,·
O=C(NCCN1CCOCC1)c1ccc(CSc2nc3ccncc3n2Cc2ccc(F)cc2)cc1,?,-5.0%,-0.4%,0.6%,?,?
Cc1cccc(C(=O)OCC(=O)c2ccc(CC(=O)N3CCOCC3)s2)c1C,?,1.2%,23.6%,-3.6%,?,-17.4%
O=c1oc2ccccc2c(O)c1[C@H]1c2ccc(O)cc2Oc2c1c(=O)oc1ccccc21,?,?,-14.3%,1.8%,-26.1%,?
O=C(c1cc(-c2ccccc2)nc2ccccc12)N1CCC2(CC1)OCCO2,-5.0%,-6.6%,5.6%,-1.6%,·,·
NCc1ccccc1COc1ccccc1,23.9µM*,-1.6%,-3.5%,-0.7%,?,?
O=C(Nc1ccc2c(c1)C(=O)NC2=O)c1ccccc1Cl,?,-4.0%,10.2%,2.6%,12µM*,13.5µM*
C=C/C=C/CC1=C(C)[C@@H](OC(=O)[C@@H]2[C@@H](/C=C(\C)C(=O)OC)C2(C)C)CC1=O (tested in a mixture with another compound),·,-2.6%,·,·,·,·
CC1=NOC(=O)/C1=C/c1ccc(N(C)C)cc1,15.1µM*,0.1%,27.5%,3.1%,?,13.5µM*
SMILES,Tb PFK inh-1,GLS inhibitor,p53 reactivator,USP2a inh,Tb PFK KinaseGlo,Tb PFK inh-2
O=C1OC(c2cc(I)c(O)c(I)c2)(c2cc(I)c(O)c(I)c2)c2ccccc21,·,25.1µM*,·,·,·,·
COC(=O)C1=C(c2ccc(F)cc2OCc2ccccc2)C[C@@H]2CC[C@H]1N2C(=O)N1CCC(O)CC1,0.0%,-0.3%,-11.6%,0.7%,·,·
CN(C(=O)Nc1ccc(Cl)c(Cl)c1)c1ccccc1C(=O)O,15.1µM*,9.3%,18.8%,2.2%,?,?
O=C(c1ccc(NC(=S)Nc2ccc(Cl)c(Cl)c2)cc1)N1CCCC1,21.3µM*,-22.6%,-2.5%,2.1%,?,?
Cc1ccccc1NC(=O)CSc1ccsc1[N+](=O)[O-],26.9µM*,?,8.9%,1.4%,10.7µM*,16.9µM*
O=C(NNS(=O)(=O)c1ccccc1F)c1cc(-c2ccccc2)n[nH]1,?,-21.2%,-6.8%,0.6%,-28.6%,?
O=C(NC(=O)c1c(F)cccc1F)Nc1cc(Cl)c(OC(F)(F)C(F)C(F)(F)F)cc1Cl (stereo not given),·,-0.2%,·,·,·,·
CC/C(=N\Nc1ccccc1)c1c(O)n(-c2ccc(OC)cc2)c(=O)[nH]c1=O,1.8%,10µM*,-0.8%,1.4%,·,·
CCOC(=O)[C@]12Cc3cc(OC)ccc3[C@H]1N(CCC(=O)OC)C(=O)c1cc(OC)ccc12,·,-24.9%,·,·,·,·
CC(O)CNc1ccc([N+](=O)[O-])c2cccnc12 (stereo not given),0.3%,-4.6%,-4.0%,-2.3%,·,·
O=C(Nc1ccc(Cl)cc1)Nc1ccc(Cl)c(Cl)c1,-10.2%,3.2%,28.2µM*,-0.8%,·,·
NS(=O)(=O)c1ccc(NC(=O)Nc2ccc(Cl)cc2)cc1,12µM*,0.7%,0.7%,-1.9%,6.01µM*,10.7µM*
O=C1CCc2cc(S(=O)(=O)NCCC(=O)N3CCN(c4cccc(Cl)c4)CC3)ccc2N1,26.9µM*,1.5%,-14.0%,0.9%,16.9µM*,?
CCOc1ccc(N2C(=O)/C(=C/c3ccco3)C(=O)NC2=S)cc1,-27.5%,1.78µM*,?,-1.7%,·,·
Cc1cc(C)c(C)c(S(=O)(=O)N2CCC(C(=O)OCC(=O)N3c4ccccc4NC(=O)C3(C)C)CC2)c1C,?,-11.7%,-2.7%,0.6%,?,?
N#Cc1sc(NCc2ccccc2)nc1Cl,19µM*,-11.0%,-0.6%,3.9%,10.7µM*,26.9µM*
O=C(NNc1ccccc1[N+](=O)[O-])Nc1ccc(Cl)c(Cl)c1,12µM*,?,?,-0.5%,?,-15.6%
